Results from article PMC7862700, “An all-to-all approach to the identification of sequence-specific readers for epigenetic DNA modifications on cytosine”.

Tests used:
Assay in all cases: DAPPL (digital affinity profiling via proximity ligation, sequencing); 10 mM Tris-HCl pH 7.5, 50 mM NaCl, 1 mM DTT, 4% glycerol, room temperature, 30 min; GST-TFs on glutathione beads, 16-mer random dsDNA library, 0.1% formaldehyde crosslink after washing; high values mean tight binding
Details in all cases: protein: recombinant; tags: N-terminal GST; dsDNA, one strand shown
FLI1 = molecular target: T1, FLI1 (Homo sapiens, UniProt Q01543 1-452)
T1 sequence: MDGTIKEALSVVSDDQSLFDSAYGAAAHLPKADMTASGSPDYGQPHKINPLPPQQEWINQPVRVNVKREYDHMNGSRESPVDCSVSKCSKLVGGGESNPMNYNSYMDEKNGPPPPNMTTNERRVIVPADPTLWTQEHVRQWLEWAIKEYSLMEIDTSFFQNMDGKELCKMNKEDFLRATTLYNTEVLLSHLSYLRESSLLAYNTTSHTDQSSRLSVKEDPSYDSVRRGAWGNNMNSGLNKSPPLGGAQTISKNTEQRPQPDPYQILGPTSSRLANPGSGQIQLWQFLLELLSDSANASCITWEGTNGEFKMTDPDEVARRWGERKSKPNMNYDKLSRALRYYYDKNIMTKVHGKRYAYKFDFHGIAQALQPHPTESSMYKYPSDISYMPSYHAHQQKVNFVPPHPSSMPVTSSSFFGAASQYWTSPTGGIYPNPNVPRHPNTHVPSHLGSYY
In short: (§1)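 The binding signal reported is, for every hexamer, its read frequency for a factor over its read frequency for the tag-only sample. Reads came from pools of yeast-expressed, GST-fused human transcription factors on glutathione beads, barcoded with DNA and mixed with that sample, which were incubated with 200 nmole of a random double-stranded 16-mer DNA library in Tris/NaCl/DTT/glycerol buffer at room temperature for 30 min. After washing, the pools were crosslinked with 0.1% formaldehyde, proximity-ligated with BsaI/T4 ligase for 1 h at 37 °C, PCR-amplified and sequenced on an Illumina NextSeq500.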

ELK1 = molecular target: T2, ELK1 (Homo sapiens, UniProt P19419 1-428)
T2 sequence: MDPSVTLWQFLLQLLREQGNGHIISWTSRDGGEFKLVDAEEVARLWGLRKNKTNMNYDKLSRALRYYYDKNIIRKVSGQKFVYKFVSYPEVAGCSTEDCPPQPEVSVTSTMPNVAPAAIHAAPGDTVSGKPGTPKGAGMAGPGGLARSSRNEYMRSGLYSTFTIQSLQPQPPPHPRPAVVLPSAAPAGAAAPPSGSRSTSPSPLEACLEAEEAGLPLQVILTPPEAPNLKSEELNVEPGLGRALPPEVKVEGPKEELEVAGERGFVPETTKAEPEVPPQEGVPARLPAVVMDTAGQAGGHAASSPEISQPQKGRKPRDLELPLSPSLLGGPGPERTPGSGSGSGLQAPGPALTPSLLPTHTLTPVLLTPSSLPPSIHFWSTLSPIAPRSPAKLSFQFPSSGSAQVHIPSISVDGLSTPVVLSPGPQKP
In short: as §1

GABPA = molecular target: T3, GABPA (Homo sapiens, UniProt Q06546 1-454)
T3 sequence: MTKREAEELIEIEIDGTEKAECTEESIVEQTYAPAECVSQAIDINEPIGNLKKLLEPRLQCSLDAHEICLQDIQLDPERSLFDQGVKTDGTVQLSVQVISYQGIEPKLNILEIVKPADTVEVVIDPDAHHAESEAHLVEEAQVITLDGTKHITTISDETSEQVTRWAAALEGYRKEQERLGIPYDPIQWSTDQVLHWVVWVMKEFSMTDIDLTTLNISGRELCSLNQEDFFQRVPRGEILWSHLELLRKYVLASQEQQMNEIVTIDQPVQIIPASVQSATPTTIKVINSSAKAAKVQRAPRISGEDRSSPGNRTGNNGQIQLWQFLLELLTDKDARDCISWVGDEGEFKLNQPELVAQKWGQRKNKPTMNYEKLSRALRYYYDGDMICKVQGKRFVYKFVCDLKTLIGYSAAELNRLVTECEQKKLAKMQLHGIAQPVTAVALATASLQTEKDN
In short: as §1

ERG = molecular target: T4, ERG (Homo sapiens, UniProt P11308 1-479)
T4 sequence: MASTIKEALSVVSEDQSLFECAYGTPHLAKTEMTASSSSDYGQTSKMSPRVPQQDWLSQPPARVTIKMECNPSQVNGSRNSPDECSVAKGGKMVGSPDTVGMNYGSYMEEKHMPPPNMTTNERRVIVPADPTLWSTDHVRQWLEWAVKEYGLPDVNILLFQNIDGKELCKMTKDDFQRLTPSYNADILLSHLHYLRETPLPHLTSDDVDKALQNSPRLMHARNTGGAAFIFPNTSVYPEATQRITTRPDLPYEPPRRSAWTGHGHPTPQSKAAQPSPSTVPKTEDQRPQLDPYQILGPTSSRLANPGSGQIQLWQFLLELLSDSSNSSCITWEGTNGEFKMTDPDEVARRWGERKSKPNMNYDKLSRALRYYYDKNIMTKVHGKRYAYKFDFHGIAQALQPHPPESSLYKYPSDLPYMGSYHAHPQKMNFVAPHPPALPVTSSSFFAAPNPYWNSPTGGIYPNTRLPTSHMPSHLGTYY
In short: as §1

ELF1 = ELF1 (Homo sapiens, UniProt P32519 1-619)
Chain of ELF1 (P32519 whole entry): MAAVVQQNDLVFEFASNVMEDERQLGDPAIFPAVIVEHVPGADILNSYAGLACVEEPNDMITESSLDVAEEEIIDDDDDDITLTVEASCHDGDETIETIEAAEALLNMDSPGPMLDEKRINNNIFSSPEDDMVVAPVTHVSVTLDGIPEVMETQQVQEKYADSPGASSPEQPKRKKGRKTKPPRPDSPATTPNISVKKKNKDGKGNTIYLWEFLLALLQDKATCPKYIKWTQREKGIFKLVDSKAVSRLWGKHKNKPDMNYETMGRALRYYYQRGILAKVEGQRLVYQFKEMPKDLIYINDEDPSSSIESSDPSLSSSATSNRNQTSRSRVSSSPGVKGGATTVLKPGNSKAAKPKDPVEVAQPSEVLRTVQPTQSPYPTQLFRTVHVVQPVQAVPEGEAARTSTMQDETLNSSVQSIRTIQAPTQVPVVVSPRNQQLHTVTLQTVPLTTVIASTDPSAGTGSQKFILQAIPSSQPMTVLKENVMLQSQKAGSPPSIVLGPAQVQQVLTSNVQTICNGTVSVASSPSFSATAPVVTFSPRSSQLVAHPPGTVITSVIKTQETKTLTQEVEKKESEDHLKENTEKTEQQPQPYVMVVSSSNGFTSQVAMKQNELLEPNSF
In short: as §1

EHF = molecular target: T5, EHF (Homo sapiens, UniProt Q9NZC4 1-300)
T5 sequence: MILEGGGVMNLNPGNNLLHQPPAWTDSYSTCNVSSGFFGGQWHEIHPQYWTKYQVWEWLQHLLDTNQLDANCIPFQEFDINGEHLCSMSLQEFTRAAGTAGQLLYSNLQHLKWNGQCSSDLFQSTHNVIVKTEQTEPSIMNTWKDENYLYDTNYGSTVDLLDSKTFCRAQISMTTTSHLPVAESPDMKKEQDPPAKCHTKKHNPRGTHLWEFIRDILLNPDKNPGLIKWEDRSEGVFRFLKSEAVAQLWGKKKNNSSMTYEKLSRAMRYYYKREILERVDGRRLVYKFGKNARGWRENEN
In short: as §1

SPI1 = SPI1 (Homo sapiens, UniProt P17947 1-270)
In short: as §1

ELK3 = molecular target: T6, ELK3 (Homo sapiens, UniProt P41970 1-407)
T6 sequence: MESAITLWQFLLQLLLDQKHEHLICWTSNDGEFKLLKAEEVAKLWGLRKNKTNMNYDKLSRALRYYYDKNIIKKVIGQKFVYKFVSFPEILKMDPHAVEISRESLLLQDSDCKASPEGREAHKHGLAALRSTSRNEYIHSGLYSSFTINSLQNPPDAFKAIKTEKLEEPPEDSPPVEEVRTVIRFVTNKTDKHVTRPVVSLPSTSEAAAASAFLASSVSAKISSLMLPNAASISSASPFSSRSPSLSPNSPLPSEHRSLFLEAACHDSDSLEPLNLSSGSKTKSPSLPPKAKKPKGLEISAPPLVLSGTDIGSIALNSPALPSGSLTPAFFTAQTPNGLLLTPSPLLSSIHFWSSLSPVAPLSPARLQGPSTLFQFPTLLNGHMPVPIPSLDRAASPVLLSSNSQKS
In short: as §1

SPIB = SPIB (Homo sapiens, UniProt Q01892 1-262)
Chain of SPIB (Q01892 whole entry): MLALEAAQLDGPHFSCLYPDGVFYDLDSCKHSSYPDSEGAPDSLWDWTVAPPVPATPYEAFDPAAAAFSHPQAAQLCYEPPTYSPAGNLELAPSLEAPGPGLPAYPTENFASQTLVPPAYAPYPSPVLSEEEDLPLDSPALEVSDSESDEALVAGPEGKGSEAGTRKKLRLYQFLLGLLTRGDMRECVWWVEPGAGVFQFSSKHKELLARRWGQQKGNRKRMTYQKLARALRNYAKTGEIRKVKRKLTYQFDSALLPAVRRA
In short: as §1

| Sequence | binding signal (FLI1) | binding signal (ELK1) | binding signal (GABPA) | binding signal (ERG) | binding signal (ELF1) | binding signal (EHF) | binding signal (SPI1) | binding signal (ELK3) | binding signal (SPIB) |
| --- | --- | --- | --- | --- | --- | --- | --- | --- | --- |
| TAGAAT | 1.1 fold enrichment (6-mer frequency, TF over GST control) | 1.06 fold enrichment (6-mer frequency, TF over GST control) | 1.03 fold enrichment (6-mer frequency, TF over GST control) | 1.03 fold enrichment (6-mer frequency, TF over GST control) | 1.1 fold enrichment (6-mer frequency, TF over GST control) | 1.01 fold enrichment (6-mer frequency, TF over GST control) | 1.15 fold enrichment (6-mer frequency, TF over GST control) | 1.15 fold enrichment (6-mer frequency, TF over GST control) | – |
| ATCATT | 1.07 fold enrichment (6-mer frequency, TF over GST control) | 1.05 fold enrichment (6-mer frequency, TF over GST control) | 1.06 fold enrichment (6-mer frequency, TF over GST control) | 1.02 fold enrichment (6-mer frequency, TF over GST control) | 1.05 fold enrichment (6-mer frequency, TF over GST control) | 1.01 fold enrichment (6-mer frequency, TF over GST control) | 1.05 fold enrichment (6-mer frequency, TF over GST control) | 1.01 fold enrichment (6-mer frequency, TF over GST control) | – |
| CAAGGT | 1.1 fold enrichment (6-mer frequency, TF over GST control) | 1.13 fold enrichment (6-mer frequency, TF over GST control) | 1.03 fold enrichment (6-mer frequency, TF over GST control) | 1.07 fold enrichment (6-mer frequency, TF over GST control) | 1.05 fold enrichment (6-mer frequency, TF over GST control) | 1.13 fold enrichment (6-mer frequency, TF over GST control) | 1.02 fold enrichment (6-mer frequency, TF over GST control) | 1.12 fold enrichment (6-mer frequency, TF over GST control) | – |
| CATGGG | 1.04 fold enrichment (6-mer frequency, TF over GST control) | 1.07 fold enrichment (6-mer frequency, TF over GST control) | 1.04 fold enrichment (6-mer frequency, TF over GST control) | 1.07 fold enrichment (6-mer frequency, TF over GST control) | 1.05 fold enrichment (6-mer frequency, TF over GST control) | 1.03 fold enrichment (6-mer frequency, TF over GST control) | 1.03 fold enrichment (6-mer frequency, TF over GST control) | 1.09 fold enrichment (6-mer frequency, TF over GST control) | – |
| CAAGAA | 1.03 fold enrichment (6-mer frequency, TF over GST control) | 1.11 fold enrichment (6-mer frequency, TF over GST control) | 1.02 fold enrichment (6-mer frequency, TF over GST control) | 1.11 fold enrichment (6-mer frequency, TF over GST control) | 1.03 fold enrichment (6-mer frequency, TF over GST control) | 1.04 fold enrichment (6-mer frequency, TF over GST control) | 1.06 fold enrichment (6-mer frequency, TF over GST control) | 1.06 fold enrichment (6-mer frequency, TF over GST control) | – |
| TTACGT | 1.19 fold enrichment (6-mer frequency, TF over GST control) | 1.09 fold enrichment (6-mer frequency, TF over GST control) | 1.2 fold enrichment (6-mer frequency, TF over GST control) | 1.07 fold enrichment (6-mer frequency, TF over GST control) | 1.07 fold enrichment (6-mer frequency, TF over GST control) | 1.1 fold enrichment (6-mer frequency, TF over GST control) | 1.09 fold enrichment (6-mer frequency, TF over GST control) | 1.05 fold enrichment (6-mer frequency, TF over GST control) | – |
| GGTGTT | 1.07 fold enrichment (6-mer frequency, TF over GST control) | 1.13 fold enrichment (6-mer frequency, TF over GST control) | 1.11 fold enrichment (6-mer frequency, TF over GST control) | 1.08 fold enrichment (6-mer frequency, TF over GST control) | 1.09 fold enrichment (6-mer frequency, TF over GST control) | 1.04 fold enrichment (6-mer frequency, TF over GST control) | – | – | 1.02 fold enrichment (6-mer frequency, TF over GST control) |
| CGAACA | 1.09 fold enrichment (6-mer frequency, TF over GST control) | 1.08 fold enrichment (6-mer frequency, TF over GST control) | 1.11 fold enrichment (6-mer frequency, TF over GST control) | 1.11 fold enrichment (6-mer frequency, TF over GST control) | 1.13 fold enrichment (6-mer frequency, TF over GST control) | 1.14 fold enrichment (6-mer frequency, TF over GST control) | 1.15 fold enrichment (6-mer frequency, TF over GST control) | 1.09 fold enrichment (6-mer frequency, TF over GST control) | 1.19 fold enrichment (6-mer frequency, TF over GST control) |
